From PubChem
The full list was thinned out, with hits kept by preference.
IDE exosite FP: exo-site inhibitors of human IDE, primary screen, biochemical, fluorescence anisotropy, probe displacement. z-score at 20 µM. Insulin-degrading enzyme (Homo sapiens), P14735. 17,000 compounds, 6.3% hits. AID 1259349, 2017. purified IDE, FL-6b probe fluorescence polarization; stronger effect = lower value;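 active = z-score of -3 or lower, meaning strong loss of probe binding signal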;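 note: His-tagged human IDE residues 42-1019 made in E. coli with 30 nM FL-6b probe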
Target sequence (P14735 42-1019 limits assumed): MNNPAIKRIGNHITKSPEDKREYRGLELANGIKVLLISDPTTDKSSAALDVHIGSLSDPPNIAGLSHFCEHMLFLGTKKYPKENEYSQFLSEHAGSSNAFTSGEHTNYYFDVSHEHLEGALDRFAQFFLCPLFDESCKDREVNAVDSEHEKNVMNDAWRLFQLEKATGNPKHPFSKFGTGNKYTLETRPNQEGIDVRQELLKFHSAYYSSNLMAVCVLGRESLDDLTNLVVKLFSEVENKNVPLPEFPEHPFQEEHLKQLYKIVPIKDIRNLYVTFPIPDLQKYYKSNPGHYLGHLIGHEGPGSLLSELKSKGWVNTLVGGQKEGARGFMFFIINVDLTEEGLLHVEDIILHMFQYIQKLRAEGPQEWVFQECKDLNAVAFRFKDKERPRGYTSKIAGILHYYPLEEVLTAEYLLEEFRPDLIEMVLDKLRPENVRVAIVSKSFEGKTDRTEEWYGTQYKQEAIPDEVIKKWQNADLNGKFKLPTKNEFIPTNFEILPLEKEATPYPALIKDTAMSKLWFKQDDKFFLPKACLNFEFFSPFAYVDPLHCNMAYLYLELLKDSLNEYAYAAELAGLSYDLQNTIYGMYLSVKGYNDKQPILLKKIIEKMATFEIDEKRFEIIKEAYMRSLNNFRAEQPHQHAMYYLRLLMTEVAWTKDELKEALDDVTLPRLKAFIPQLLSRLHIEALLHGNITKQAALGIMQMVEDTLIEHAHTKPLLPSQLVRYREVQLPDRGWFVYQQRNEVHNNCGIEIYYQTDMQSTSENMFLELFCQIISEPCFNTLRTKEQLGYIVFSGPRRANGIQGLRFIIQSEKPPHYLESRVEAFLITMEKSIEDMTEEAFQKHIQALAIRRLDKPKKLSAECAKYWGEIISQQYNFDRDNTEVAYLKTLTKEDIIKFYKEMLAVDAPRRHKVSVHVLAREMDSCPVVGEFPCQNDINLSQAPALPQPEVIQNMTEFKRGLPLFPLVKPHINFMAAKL
* = called active by the depositor; ! = repeats disagree.

SMILES | IDE exosite FP
Cc1cccc(-c2ccc([C@H]3[C@H]4CN(C(=O)c5cccnc5)CC(=O)N4[C@H]3CO)cc2)c1 | -2.8
CN(C)C(=O)c1ccc(-c2ccc([C@@H]3[C@@H](CO)N4C(=O)CN(C(=O)C5CCC5)C[C@@H]34)cc2)cc1 | -0.014
CN(C)CC(=O)N1CC2(C1)[C@@H](c1ccccc1)[C@H](CO)N2C(=O)C1CC1 | 1.2
CCc1cnc(N2[C@@H](C#N)[C@H](c3ccc(C#CCC4CCCC4)cc3)[C@@H]2CO)s1 | 1.8
COc1cccc(-c2ccc([C@H]3[C@@H](CO)N4C(=O)CN(C(=O)C5CCOCC5)C[C@@H]34)cc2)c1 | -4.5*
CO[C@H]1CN(C)C(=O)c2cc(NC(=O)NC(C)C)ccc2OC[C@@H](C)N(Cc2ccccc2)C[C@H]1C | 0.18
COc1cccc(-c2ccc([C@@H]3[C@@H](CO)N4C(=O)CN(C(=O)C5CCC5)C[C@@H]34)cc2)c1 | -12*
O=C(Nc1ccc(F)cc1)N1C[C@@H]2N[C@H](C1)C2c1ccc(/C=C/c2ccccc2)cc1 (stereo not given in full) | 0.82
CCC(=O)N1CC(=O)N2[C@H](CO)[C@H](c3ccc(C#CC4CCCC4)cc3)[C@@H]2C1 | 2.6
CCC(=O)N1CC(=O)N2[C@@H](CO)[C@H](c3ccc(C#Cc4cccc(F)c4)cc3)[C@@H]2C1 | -0.85
CN(C)C(=O)c1cccc(-c2ccc([C@H]3[C@H](CO)N4CCCCN(CCC(F)(F)F)C[C@@H]34)cc2)c1 | 4.3
N#C[C@@H]1[C@@H](c2ccc(C#Cc3ccccc3F)cc2)[C@H](CO)N1C(=O)c1cccnc1 | -2.5
O=C(CN1CCOCC1)N1CCCCN2[C@H](C1)[C@H](c1ccc(/C=C/c3ccccc3)cc1)[C@@H]2CO | -8.2*
CN(C[C@@H]1N[C@H](CO)[C@@H]1c1ccc(C#CCC2CCCC2)cc1)S(C)(=O)=O | 0.11
CO[C@@H]1CN(C)C(=O)c2cc(NS(=O)(=O)c3ccccc3C)ccc2OC[C@@H](C)N(S(=O)(=O)c2ccccc2)C[C@H]1C | 0.77
O=C(Cc1ccccn1)N1CC(=O)N2[C@@H](CO)[C@@H](c3ccc(C#CC4CC4)cc3)[C@@H]2C1 | 0.96
O=C(c1ccc(F)cc1)N1CC(=O)N2[C@H](CO)[C@H](c3ccc(-c4cccnc4)cc3)[C@H]2C1 | -0.33
COc1ccccc1-c1ccc([C@H]2[C@H]3CN(C(=O)CN4CCOCC4)CCCCN3[C@H]2CO)cc1 | -2.6
O=C(c1ccc(F)cc1)N1CCCCN2[C@H](CO)[C@H](c3ccc(/C=C/c4ccccc4)cc3)[C@@H]2C1 | 6.9
O=C(Nc1cccc(F)c1)N1CC(=O)N2[C@H](CO)[C@H](c3ccc(C#Cc4cccnc4)cc3)[C@H]2C1 | 4.2
COc1ccccc1-c1ccc([C@H]2[C@@H](CO)N3CCCCN(C(=O)c4cccnc4)C[C@@H]23)cc1 | 0.24
O=C(C1CCCC1)N1CC(=O)N2[C@H](CO)[C@H](c3ccc(C#CC4CCCC4)cc3)[C@@H]2C1 | 2
CCC(=O)N1CC(=O)N2[C@H](CO)[C@@H](c3ccc(C#CC4CCCCC4)cc3)[C@H]2C1 | 3.9
COc1ccc(-c2ccc([C@H]3[C@@H](C#N)N(C(=O)C4CCCC4)[C@@H]3CO)cc2)cc1 | 3.2
COc1cccc(-c2ccc([C@@H]3[C@@H](CO)N4CCCCN(S(=O)(=O)c5cccs5)C[C@@H]34)cc2)c1 | -3.2*
SMILES | IDE exosite FP
C/C=C/c1ccc([C@@H]2[C@H](CO)N3C(=O)CN(Cc4ccc(C(=O)OC)cc4)C[C@@H]23)cc1 | 0.3
CCC(=O)N1CC(=O)N2[C@H](C1)[C@H](c1ccc(C#CCc3ccccc3)cc1)[C@@H]2CO | 0.49
COc1ccc2c3c(n(C)c2c1)[C@H](CO)N(C(=O)Nc1ccc(F)cc1)CC31CCN(C(=O)c2ccc3c(c2)OCO3)CC1 | -0.32
COc1ccc(C#Cc2ccc([C@H]3[C@@H](CO)N4CCCCN(S(=O)(=O)c5ccccc5)C[C@@H]34)cc2)cc1 | 2.3
O=C(Cc1cccnc1)N1CC(=O)N2[C@H](CO)[C@@H](c3ccc(-c4cccc(F)c4)cc3)[C@@H]2C1 | -3.4*
CC(C)NC(=O)N1CCCCN2[C@H](C1)[C@@H](c1ccc(C#C[C@H](C)O)cc1)[C@@H]2CO | 0.79
COc1cccc(-c2ccc([C@@H]3[C@H](CO)N4C(=O)CN(C(=O)c5cccnc5)C[C@@H]34)cc2)c1 | -1.6
O=C(C1CCCCC1)N1CC(=O)N2[C@H](C1)[C@H](c1ccc(-c3cccnc3)cc1)[C@@H]2CO | -0.0031
O=C(c1cnccn1)N1CC(=O)N2[C@H](C1)[C@@H](c1ccc(-c3cccc(F)c3)cc1)[C@@H]2CO | -4*
O=C(Cc1ccccn1)N1CC(=O)N2[C@H](CO)[C@H](c3ccc(-c4ccc(F)cc4)cc3)[C@@H]2C1 | -0.59
C/C=C/c1ccc([C@@H]2[C@@H](CO)N3C(=O)CN(C(=O)c4cnccn4)C[C@@H]23)cc1 | 1.2
COc1ccc(C[C@H]2CCc3cnnn3COCCNC2=O)cc1 | 2
COc1ccc(-c2ccc([C@@H]3[C@@H](CO)N4C(=O)CN(C(=O)C5CCCC5)C[C@@H]34)cc2)cc1 | -0.91
O=C(Cc1ccccn1)N1CC(=O)N2[C@@H](CO)[C@@H](c3ccc(-c4ccccc4)cc3)[C@@H]2C1 | -5.6*
N#C[C@H]1[C@@H](c2ccccc2C2=CCCC2)[C@H](CO)N1S(=O)(=O)c1cccc(F)c1 | 1.6
COCC(=O)N1CCCCN2[C@H](C1)[C@H](c1ccc(-c3ccc(C)cc3)cc1)[C@@H]2CO | 1.1
COc1ccc(C#Cc2ccc([C@@H]3[C@@H](CO)N4CCCCN(C(=O)c5ccncc5)C[C@H]34)cc2)cc1 | 1.7
O=C(CN1CCOCC1)N1CCCCN2[C@H](CO)[C@@H](c3ccc(/C=C/c4ccccc4)cc3)[C@@H]2C1 | -3.7*
COc1cccc(-c2ccc([C@@H]3[C@@H](CO)N4CCCCN(S(=O)(=O)c5cn(C)cn5)C[C@H]34)cc2)c1 | 1.4
CCC(=O)N1CC(=O)N2[C@H](C1)[C@@H](c1ccc(C#Cc3cccc(OC)c3)cc1)[C@@H]2CO | -6.5*
O=C(NC1CCCCC1)N1CC(=O)N2[C@H](C1)[C@@H](c1ccc(-c3ccccc3)cc1)[C@@H]2CO | -9.1*
COCC(=O)N1[C@H](C#N)[C@@H](c2ccccc2C2=CCCCC2)[C@H]1CO | -0.47
CC(=O)NC[C@H]1[C@H](c2ccc(-c3ccccc3F)cc2)[C@H](CO)N1C(C)=O | 3.9
C/C=C/c1ccc([C@@H]2[C@@H](CO)N(C(C)=O)[C@@H]2CN(CC)C(=O)CN(C)C)cc1 | -0.57
CC(C)[C@@H]1COCc2cn(nn2)CCC[C@@H](C)C(=O)N1 | 2
SMILES | IDE exosite FP
OC[C@H]1[C@H](c2ccc(/C=C/c3ccccc3)cc2)[C@H]2CN(Cc3cccnc3)CCCCN21 | -1.9
Cc1cccc(-c2ccc([C@H]3[C@H](CO)N4CCCCN(S(=O)(=O)c5ccccc5C)C[C@@H]34)cc2)c1 | 1.3
CC(=O)N1[C@H](CN(C(=O)c2ccc(F)cc2)C(C)C)[C@@H](c2ccccc2)[C@@H]1CO | 1.8
O=C(c1ccccn1)N1CC(=O)N2[C@H](CO)[C@H](c3ccc(C#Cc4ccccc4)cc3)[C@@H]2C1 | -5.8*
Cn1cnc(S(=O)(=O)N2CCCCN3[C@H](C2)[C@H](c2ccc(-c4cccc(F)c4)cc2)[C@@H]3CO)c1 | 3.3
CN(C)CC(=O)N1CCCCN2[C@H](CO)[C@@H](c3ccc(-c4cccnc4)cc3)[C@@H]2C1 | 1.9
